Measurements: ChEMBL document CHEMBL2218924, “A broad activity screen in support of a chemogenomic map for kinase signalling research and drug discovery” (Biochem J, 2013)

Each compound was assayed against PAS domain-containing serine/threonine-protein kinase (Homo sapiens) (UniProt Q96RG2). Details: at 1 µM.
Sequence of PAS domain-containing serine/threonine-protein kinase (Homo sapiens) (Q96RG2 whole entry, the tested form may be a part): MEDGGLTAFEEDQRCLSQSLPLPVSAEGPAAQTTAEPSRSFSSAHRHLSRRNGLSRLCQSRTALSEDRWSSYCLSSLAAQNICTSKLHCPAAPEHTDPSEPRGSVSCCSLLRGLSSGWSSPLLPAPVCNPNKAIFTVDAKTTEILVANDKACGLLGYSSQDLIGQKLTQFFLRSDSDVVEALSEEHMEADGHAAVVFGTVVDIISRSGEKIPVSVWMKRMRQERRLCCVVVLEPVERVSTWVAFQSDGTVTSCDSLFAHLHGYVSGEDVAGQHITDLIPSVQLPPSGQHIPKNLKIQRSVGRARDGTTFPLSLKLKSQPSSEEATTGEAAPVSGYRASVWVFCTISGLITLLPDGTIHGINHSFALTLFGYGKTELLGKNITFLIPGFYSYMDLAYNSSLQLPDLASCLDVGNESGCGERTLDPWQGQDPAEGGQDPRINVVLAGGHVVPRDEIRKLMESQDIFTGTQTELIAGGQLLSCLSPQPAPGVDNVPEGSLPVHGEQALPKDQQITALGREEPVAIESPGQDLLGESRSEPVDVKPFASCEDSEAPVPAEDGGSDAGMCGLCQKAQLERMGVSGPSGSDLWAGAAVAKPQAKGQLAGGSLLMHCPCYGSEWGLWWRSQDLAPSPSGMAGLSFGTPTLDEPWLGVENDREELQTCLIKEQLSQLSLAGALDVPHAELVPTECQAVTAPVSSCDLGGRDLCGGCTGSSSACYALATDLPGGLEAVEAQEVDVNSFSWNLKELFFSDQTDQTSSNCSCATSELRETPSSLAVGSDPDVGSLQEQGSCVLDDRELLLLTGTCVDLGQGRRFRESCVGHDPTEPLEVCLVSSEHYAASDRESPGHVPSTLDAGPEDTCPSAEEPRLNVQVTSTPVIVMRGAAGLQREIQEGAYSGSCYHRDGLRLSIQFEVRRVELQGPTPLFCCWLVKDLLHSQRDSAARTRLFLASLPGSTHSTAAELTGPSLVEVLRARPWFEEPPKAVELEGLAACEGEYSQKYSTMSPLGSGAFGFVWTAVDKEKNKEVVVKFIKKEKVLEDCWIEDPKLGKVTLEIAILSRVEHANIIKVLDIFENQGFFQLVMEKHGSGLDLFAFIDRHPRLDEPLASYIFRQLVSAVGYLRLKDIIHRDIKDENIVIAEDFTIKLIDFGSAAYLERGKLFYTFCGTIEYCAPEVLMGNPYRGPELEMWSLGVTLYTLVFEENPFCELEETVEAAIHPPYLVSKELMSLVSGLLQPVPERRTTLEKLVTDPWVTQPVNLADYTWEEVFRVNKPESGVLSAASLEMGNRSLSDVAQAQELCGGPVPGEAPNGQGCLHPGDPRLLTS

Compound | residual activity [%]
O=c1cc(N2CCOCC2)oc2c1ccc1ccccc12 | 141
O=c1c(-c2ccc(F)cc2)c(-c2ccncc2)[nH]n1-c1ccc(Cl)cc1 | 135
Cc1cc(Nc2nc(-c3ccccc3)nc3ccccc23)n[nH]1 | 108
CCN(CC)CCNC(=O)c1c(C)[nH]c(/C=C2\C(=O)Nc3ccc(Cl)cc32)c1C | 70
O=C(O)/C=C/c1cc(Br)c(Br)c(Br)c1Br | 63
Nc1ncnc2c1c(-c1ccc(Oc3ccccc3)cc1)cn2C1CCCC1 | 108
Nc1nc(Nc2ccc(S(N)(=O)=O)cc2)nn1C(=S)Nc1c(F)cccc1F | 108
CO[C@H]1[C@@H](OC)C[C@H](C)[C@@H](OC)C2=CC(=O)C=C(NC(=O)/C(C)=C/C=C/[C@H](OC)[C@@H](OC(N)=O)/C(C)=C/[C@@H]1C)C2=O | 125
CNc1cc2c(Nc3cccc(Br)c3)ncnc2cn1 | 128
CCOC(=O)c1c(C)[nH]c(/C=C2\C(=O)Nc3ccccc32)c1C | 93
COc1ccc(Cl)cc1NC(=O)Nc1cc(C)nc2ccccc12 | 98
Oc1n[nH]c2nnc(-c3c(-c4ccccc4)nn4ccccc34)cc12 | 100
NC(=O)Nc1sc(-c2ccc(F)cc2)cc1C(N)=O | 107
O=c1cc(-c2cccc3c2Sc2ccccc2S3)oc(N2CCOCC2)c1 | 109
COc1ccc(CNC(=O)Nc2ncc([N+](=O)[O-])s2)cc1 | 133
N#C/C(=C\c1ccc(O)c(O)c1)C(=O)NCc1ccccc1 | 100
O=C1NC(=O)C(c2c[nH]c3ccccc23)=C1c1c[nH]c2ccccc12 | 81
COc1ccc(S(=O)(=O)N(CCO)c2ccccc2CN(C)C/C=C/c2ccc(Cl)cc2)cc1 | 116
O=C(O)c1ccc2c3c1cccc3c(=O)n1c3ccccc3nc21 | 111
Cn1cnc2cc3c(Nc4cccc(Br)c4)ncnc3cc21 | 82

Compound | residual activity [%]
c1ccc2c(-c3ccncc3)c[nH]c2c1 | 99
Nc1ncnc2[nH]nc(Nc3ccc(F)cc3)c12 | 92
O=c1cc(N2CCNCC2)oc2c(-c3ccccc3)cccc12 | 148
Ic1cccc(CSc2nnc(-c3ccncc3)o2)c1 | 108
Nc1n[nH]c2nnc(-c3c(-c4ccccc4)nn4ccccc34)cc12 | 104
O=C1c2ccccc2-[n+]2ccc3c([nH]c4ccccc43)c21 | 147
NC(=O)c1ccc2[nH]c(-c3ccc(Oc4ccc(Cl)cc4)cc3)nc2c1 | 134
O=C1Nc2ccc(Cl)cc2/C1=C/c1cc(Cl)c(O)c(Cl)c1 | 111
N#CC(C#N)=C(N)/C(C#N)=C/c1ccc(O)cc1 | 99
O=c1cc(N2CCOCC2)oc2c(-c3ccccc3)cccc12 | 125
O=C(NC(NC(=S)Nc1ccc(F)c([N+](=O)[O-])c1)C(Cl)(Cl)Cl)C(c1ccccc1)c1ccccc1 (centres undefined) | 103
CN(C)CCCn1cc(C2=C(c3c[nH]c4ccccc34)C(=O)NC2=O)c2ccccc21 | 74
O=C1NC(=O)c2cc(Nc3ccc(F)cc3)c(Nc3ccc(F)cc3)cc21 | 105
O=C1Nc2ccc(Br)cc2/C1=C\c1cc2c([nH]1)CCCC2 | 129
CC(=O)c1ccc(N2CCOCC2)cc1O | 127
c1ccc(-c2n[nH]c3c2oc2ccccc23)cc1 | 130
O=C1Nc2ccccc2/C1=C\c1c(Cl)[nH]c2ccccc12 | 99
COc1cc2nccc(Oc3ccc(NC(=O)Nc4cc(C)on4)c(Cl)c3)c2cc1OC | 100
O=C(Nc1cccc(Nc2nccc(Nc3cccc(C(F)(F)F)c3)n2)c1)C1CC1 | 75
